# Laboratory results reported in PubChem BioAssay (EPA / NIEHS).
# Values joined by “and” are separate entries in the source; they are usually repeats but may differ in a detail not shown here. Identical values can stand only once. Records with an inconclusive call do not appear. Some compounds were tested as several samples or in several runs, with calls that do not always agree. Active and inactive are the calls of the source. Rule for the calls: active = hit-call score of the fitted dose curve at least 0.9, where 1 is the maximum; inconclusive = response in the unintended direction; inactive = score below 0.9.
# What was measured:
# [1] = test system: Thyroperoxidase (TPO), gene 54314; assay: CCTE_Simmons_AUR_rTPO: CCTE's Amplex UltraRed Assay for Thyroperoxidase (TPO) Inhibition, Simmons Lab (AID 2283662);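 for AC50: potency for loss of signal meaning inhibition of peroxidase activity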
# Outline: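 Endpoint is decreased Amplex UltraRed fluorescence after a 30-min, 37C reaction of rat thyroid microsomes with 300 uM H2O2. Eight test concentrations (5 nM–87.5 uM final) in 0.5% DMSO, three biological replicates each.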
# [2] = CCTE_Simmons_CellTiterGLO_HEK293T: Viability Assessment in CCTE's Assays for Thyroperoxidase (TPO) Inhibition, Simmons Lab (AID 2283665);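 for AC50: cells exposed to compound for 24 h before readout; actives reduce ATP signal below DMSO vehicle meaning cytotoxicity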
# Outline: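 HEK293T cells in DMEM with 1% FBS, dosed 24 h at 37C with 8 concentrations, 5 nM–87.5 uM final, 0.5% DMSO. ATP measured by CellTiter Glo luminescence; loss of signal vs DMSO, three biological replicates.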
# [3] = Tanguay_ZF_120hpf_TRUN_legacy: (Legacy) Oregon State University Tanguay Lab 120 Hour Post-fertilization zebrafish Assay for Truncated Body (AID 2283655)
# Outline: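 Tropical 5D wild-type embryos, dechorionated with pronase at 4 hpf, were placed singly in wells at 6 hpf and statically exposed at 28C until 120 hpf, final DMSO 0.64%. Truncated body was scored present/absent by brightfield microscopy.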
# [4] = Tanguay_ZF_120hpf_NC_legacy: (Legacy) Oregon State University Tanguay Lab 120 Hour Post-fertilization zebrafish Assay for Notochord and Tail Malformation (AID 2283656)
# Outline: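 Dechorionated Tropical 5D wild-type zebrafish embryos, one per well from 6 hpf, statically exposed to 120 hpf at 28C in 0.64% DMSO final. Notochord distortion scored present/absent by brightfield; dead embryos excluded.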
# [5] = Tanguay_ZF_120hpf_TR_legacy: (Legacy) Oregon State University Tanguay Lab 120 Hour Post-fertilization zebrafish Assay for Touch Response (AID 2283667)
# Outline: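 Tropical 5D wild-type zebrafish embryos statically exposed to 120 hpf at 28°C, sealed and dark-covered, 0.64% DMSO final; touch response scored as present/absent by brightfield microscopy at 120 hpf. Trimethyltin chloride 5 uM positive control; dead embryos not scored.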
compound,measurement,setting,value
CCC1(c2ccc(N)cc2)CCC(=O)NC1=O (configuration not stated),AC50,[1],0.935 µM (active)
NNC(=S)NN,AC50,[1],0.205 µM (active)
same,outcome,[2],inactive
CN(C)N=O,outcome,[3],inactive
same,outcome,[4],inactive
same,outcome,[5],inactive
CC(C)c1cccc(C(C)C)c1O,AC50,[1],10.3 µM (active)
same,AC50,[2],84.6 µM (active)
CC(C)(C)c1cc(O)ccc1O,outcome,[3],inactive
same,outcome,[4],inactive
same,AC50,[1],1.84 µM (active) [middle of 5 runs]
same,AC50,[2],85.6 µM (active) and 25.9 µM (active) and 27.6 µM (active)
same,outcome,[2],inactive
same,outcome,[5],inactive
Clc1ccc(C2(Cn3cncn3)CC(Br)CO2)c(Cl)c1 (configuration not stated),outcome,[1],inactive
same,AC50,[2],95.2 µM (active)
CCCCCCCCSC(=O)Oc1cc(Cl)nnc1-c1ccccc1,AC50,[1],43.8 µM (active)
same,outcome,[2],inactive
CCOP(=S)(OCC)Oc1nc(Cl)c(Cl)cc1Cl,outcome,[3],inactive
same,outcome,[4],inactive
same,AC50,[1],10.4 µM (active)
same,AC50,[2],17.9 µM (active)
same,outcome,[5],inactive
O=C1C2(Cl)C3(Cl)C4(Cl)C(Cl)(Cl)C5(Cl)C3(Cl)C1(Cl)C5(Cl)C24Cl (configuration not stated),AC50,[3],15.2 µM (active)
same,outcome,[4],inactive
same,AC50,[5],34.8 µM (active)
CC(C)(c1ccc(OCC2CO2)cc1)c1ccc(OCC2CO2)cc1 (configuration not stated),AC50,[1],43.5 µM (active)
same,AC50,[2],83.7 µM (active)
C[C@@H]1C[C@@H]([C@H](O)CC2CC(=O)NC(=O)C2)C(=O)[C@@H](C)C1,outcome,[3],inactive
Cc1ccc2ccccc2c1C,AC50,[1],34.3 µM (active)
same,AC50,[2],17.4 µM (active)
COP(=S)(OC)Oc1ccc(Sc2ccc(OP(=S)(OC)OC)cc2)cc1,AC50,[1],11.6 µM (active)
Cc1ccc(N)cc1Cl,AC50,[1],0.0109 µM (active)
same,AC50,[2],18.4 µM (active)
C[C@H]1CCCC(=O)CCC/C=C/c2cc(O)cc(O)c2C(=O)O1,AC50,[1],3.47 µM (active)
same,AC50,[2],89.2 µM (active)
CC1(C)Cc2cccc(O)c2O1,AC50,[1],12.2 µM (active)
CCOC(=O)Nc1cccc(OC(=O)Nc2ccccc2)c1,AC50,[1],1.38 µM (active)
same,AC50,[2],16.6 µM (active)
O=c1[nH]c(=O)[nH]c(=O)[nH]1,outcome,[3],inactive
same,outcome,[4],inactive
same,outcome,[5],inactive
